Measurements published in PubChem BioAssay (EPA / NIEHS).
Results filed as inconclusive are left out. Calls of active or inactive are those of the source. Rule for the calls, unless noted: active = hit-call score of the fitted dose curve at least 0.9, where 1 is the maximum; inactive = score below 0.9.

Legend:
[1] = BSK_LPS_PGE2: BioMAP Diversity Plus: LPS Assay for Prostaglandin E2 (PGE2) Biomarker Activity (AID 2283082); conditions: primary human HUVEC with PBMC; actives raise or lower the signal;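 for AC50: secreted prostaglandin E2 measured by ELISA in LPS-stimulated co-culture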
How it was run: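 Endpoint derived from bidirectional curve fitting versus DMSO of ELISA-measured PGE2 in LPS-stimulated human primary vascular co-culture (HUVEC with PBMC) harvested at 24 h.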

[2] = read-out: Macrophage colony-stimulating factor (MCSF), CSF1 (gene 1435); assay: BSK_LPS_MCSF: BioMAP Diversity Plus: LPS Assay for Macrophage colony-stimulating factor (MCSF) Biomarker Activity (AID 2283083); conditions: primary human HUVEC with PBMC; actives raise or lower the signal
How it was run: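 Bidirectional fit versus DMSO of ELISA-measured M-CSF in co-cultured human umbilical vein endothelial cells and PBMC, sampled 24 h after dosing.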

[3] = read-out: Tissue Factor, F3 (gene 2152); assay: BSK_LPS_TissueFactor: BioMAP Diversity Plus: LPS Assay for Tissue Factor Biomarker Activity (AID 2283084); conditions: primary human HUVEC with PBMC; actives raise or lower the signal
How it was run: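 Read-out: CD142 ELISA, 24 h. System: LPS-driven human endothelial/PBMC co-culture. Analysis: up- or down-signal fitted against DMSO.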

[4] = read-out: Tumor necrosis factor (Homo sapiens) (UniProt P01375); assay: BSK_LPS_TNFa: BioMAP Diversity Plus: LPS Assay for Tumour Necrosis Factor alpha (TNFa) Biomarker Activity (AID 2283085); conditions: primary human HUVEC with PBMC; actives raise or lower the signal
How it was run: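 Primary human vascular co-culture of HUVEC and PBMC; TNFa ELISA 24 h after treatment, analysed as increase or decrease relative to DMSO control.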

[5] = read-out: Vascular cell adhesion molecule 1 (VCAM1), VCAM1 (gene 7412); assay: BSK_LPS_VCAM1: BioMAP Diversity Plus: LPS Assay for Vascular cell adhesion molecule 1 (VCAM1) Biomarker Activity (AID 2283086); conditions: primary human HUVEC with PBMC; actives raise or lower the signal
How it was run: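 Primary human vascular co-culture (umbilical vein endothelium plus PBMC) stimulated with LPS received chemical; 24 h later VCAM-1 was read by ELISA. Overt cytotoxicity was assessed by sulforhodamine B staining of parallel cultures at the same time point.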

[6] = read-out: CD40, CD40 (gene 958); assay: BSK_SAg_CD40: BioMAP Diversity Plus: SAg Assay for CD40 Biomarker Activity (AID 2283088); conditions: primary human HUVEC with PBMC; actives raise or lower the signal
How it was run: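 Endpoint derived by fitting increases or decreases versus DMSO controls. CD40 is detected by fluorescence ELISA in a human vascular co-culture of endothelium and PBMC at 24 h.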

[7] = read-out: CD69, CD69 (gene 969); assay: BSK_SAg_CD69: BioMAP Diversity Plus: SAg Assay for CD69 Biomarker Activity (AID 2283089); conditions: primary human HUVEC with PBMC; actives raise or lower the signal;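 for AC50: cell surface CD69 protein quantified by ELISA with fluorescence detection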
How it was run: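 Values derive from bidirectional fitting relative to DMSO vehicle. Cells: umbilical vein endothelium plus peripheral blood mononuclear cells, treated 24 h before fluorescent ELISA for CD69.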

[8] = read-out: Monocyte Chemoattractant Protein-1 (MCP1), CCL2 (gene 6347); assay: BSK_SAg_MCP1: BioMAP Diversity Plus: SAg Assay for Monocyte Chemoattractant Protein-1 (MCP1) Biomarker Activity (AID 2283090); conditions: primary human HUVEC with PBMC; actives raise or lower the signal
How it was run: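 MCP-1 levels in the endothelial–PBMC SAg co-culture were quantified by ELISA at 24 h post-dosing; both increases and decreases versus DMSO scored. Cytotoxicity monitored by SRB total protein in parallel cultures.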

[9] = read-out: E-selectin (Homo sapiens) (UniProt P16581); assay: BSK_SAg_Eselectin: BioMAP Diversity Plus: SAg Assay for Eselectin Biomarker Activity (AID 2283091); conditions: primary human HUVEC with PBMC; actives raise or lower the signal
How it was run: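 Endpoint values derive from bidirectional fitting relative to DMSO, using ELISA-measured E-selectin in a human vascular co-culture (umbilical vein endothelium plus PBMC) sampled 24 h after dosing.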

[10] = read-out: Monokine induced gamma interferon (MIG), CXCL9 (gene 4283); assay: BSK_SAg_MIG: BioMAP Diversity Plus: SAg Assay for Monokine induced gamma interferon (MIG) Biomarker Activity (AID 2283092); conditions: primary human HUVEC with PBMC; actives raise or lower the signal
How it was run: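 Values reflect bidirectional fitting of ELISA-measured MIG against DMSO vehicle, taken 24 h after dosing of a co-culture of human umbilical vein endothelial cells and peripheral blood mononuclear cells.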

[11] = BSK_SAg_PBMCCytotoxicity: PBMC Cytotoxicity Assessment in the BioMAP Diversity Plus: SAg Assay (AID 2283093); conditions: primary human HUVEC with PBMC;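 note: PBMC viability measured as Alamar Blue reduction fluorescence at 546/580 nm; fitted both ways against DMSO so a hit may be loss or gain of signal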;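 for AC50: PBMC superantigen activated with SEB plus TSST-1 one hour after compound addition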
How it was run: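 Compound added to 75,000 PBMC/well for 1 h; SEB and TSST-1 then added at 20 ng/mL final each; 90 h incubation; Alamar Blue 6 h; read 546/580 nm ex/em. Activity fitted bidirectionally relative to DMSO baseline.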

[12] = read-out: Interleukin-8 (IL8), CXCL8 (gene 3576); assay: BSK_SAg_IL8: BioMAP Diversity Plus: SAg Assay for Interleukin-8 (IL8) Biomarker Activity (AID 2283094); conditions: primary human HUVEC with PBMC; actives raise or lower the signal
How it was run: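 In this co-culture of human umbilical vein endothelium with peripheral blood mononuclear cells, IL-8 is assayed by ELISA at 24 h. DMSO serves as baseline for bidirectional curve fitting.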

[13] = BSK_SAg_Proliferation: Cell Proliferation Assessment in the BioMAP Diversity Plus: SAg Assay (AID 2283095); conditions: primary human HUVEC with PBMC;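 note: relative cell number as total protein by SRB absorbance in sub-confluent culture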
How it was run: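 Readout is SRB-stained protein (560 nm) in a primary human HUVEC and PBMC co-culture; sub-confluent cultures are read at 96 h. Activity is fitted bidirectionally using DMSO as baseline.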

[14] = BSK_SAg_SRB: Viability Assessment in the BioMAP Diversity Plus: SAg Assay (AID 2283096); conditions: primary human HUVEC with PBMC;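 note: cells read one day after compound addition; hits may be either gain or loss of signal compared with DMSO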
How it was run: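 Total protein by sulforhodamine B staining, 24 h after dosing, in HUVEC–PBMC co-culture; DMSO-referenced bidirectional fitting.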

[15] = target: human CYP1A2, CYP1A2 (gene 1544) (UniProt P05177); assay: NVS_ADME_hCYP1A2: NovaScreen (NVS) CYP450-related Enzyme Activity (ADME) Assay for human CYP1A2 (AID 2283102; active = hit-call score of the fitted dose curve at least 0.9, where 1 is the maximum;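 for AC50: fluorescence from turnover of a fluorogenic substrate by recombinant insect-cell CYP1A2; potency for inhibition since loss of fluorescence marks reduced CYP1A2 activity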)
How it was run: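 Inhibition scored as decrease in fluorescent product versus acetonitrile negative control. Enzyme: insect-cell recombinant human CYP1A2, substrate-specific, cell-free. Reading at 0.5 h; 10 uM duplicate initial screen with positive and negative controls on every plate.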

[16] = target: human CYP2A6, CYP2A6 (gene 1548) (UniProt P11509); assay: NVS_ADME_hCYP2A6: NovaScreen (NVS) CYP450-related Enzyme Activity (ADME) Assay for human CYP2A6 (AID 2283099; active = hit-call score of the fitted dose curve at least 0.9, where 1 is the maximum)
How it was run: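 Loss of fluorescence signal relative to acetonitrile vehicle reported CYP2A6 inhibition in a cell-free system using insect-cell-derived enzyme. Readings were taken at 0.5 h; top concentration in follow-up dose series was 20 uM.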

[17] = target: human CYP2B6, CYP2B6 (gene 1555) (UniProt P20813); assay: NVS_ADME_hCYP2B6: NovaScreen (NVS) CYP450-related Enzyme Activity (ADME) Assay for human CYP2B6 (AID 2283101; active = hit-call score of the fitted dose curve at least 0.9, where 1 is the maximum)
How it was run: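 Compounds were first screened in duplicate at 10 uM against recombinant enzyme, with the fluorescent product measured after 1 hour. Active compounds were retested over a concentration series. Loss of fluorescence versus acetonitrile control was scored as reduced enzyme activity.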

Measured: AC50

Tumor necrosis factor (Homo sapiens), sequence (P01375 whole entry, looked up): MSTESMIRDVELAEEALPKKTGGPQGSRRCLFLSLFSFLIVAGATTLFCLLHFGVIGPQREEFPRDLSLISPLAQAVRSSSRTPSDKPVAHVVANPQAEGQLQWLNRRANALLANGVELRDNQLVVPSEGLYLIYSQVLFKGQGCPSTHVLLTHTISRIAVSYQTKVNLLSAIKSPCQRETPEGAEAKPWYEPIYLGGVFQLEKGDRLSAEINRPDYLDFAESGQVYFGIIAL
E-selectin (Homo sapiens), sequence (P16581 whole entry, looked up): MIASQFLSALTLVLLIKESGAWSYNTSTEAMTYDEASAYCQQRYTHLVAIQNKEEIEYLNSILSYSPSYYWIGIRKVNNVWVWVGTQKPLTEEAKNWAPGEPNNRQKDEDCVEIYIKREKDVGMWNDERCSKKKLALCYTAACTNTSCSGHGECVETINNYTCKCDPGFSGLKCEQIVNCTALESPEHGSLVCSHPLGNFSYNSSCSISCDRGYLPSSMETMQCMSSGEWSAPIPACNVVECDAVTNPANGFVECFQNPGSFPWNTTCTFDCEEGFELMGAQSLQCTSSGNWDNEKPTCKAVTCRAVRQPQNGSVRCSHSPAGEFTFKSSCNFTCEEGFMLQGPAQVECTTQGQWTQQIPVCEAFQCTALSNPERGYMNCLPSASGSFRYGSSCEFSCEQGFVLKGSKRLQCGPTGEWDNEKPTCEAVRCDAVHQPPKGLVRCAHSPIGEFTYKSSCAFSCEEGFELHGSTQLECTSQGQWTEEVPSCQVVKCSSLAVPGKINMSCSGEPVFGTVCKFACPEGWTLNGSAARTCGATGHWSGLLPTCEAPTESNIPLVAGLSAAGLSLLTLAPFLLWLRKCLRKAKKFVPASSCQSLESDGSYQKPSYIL
human CYP2A6, CYP2A6 (gene 1548), sequence (P11509 whole entry, looked up): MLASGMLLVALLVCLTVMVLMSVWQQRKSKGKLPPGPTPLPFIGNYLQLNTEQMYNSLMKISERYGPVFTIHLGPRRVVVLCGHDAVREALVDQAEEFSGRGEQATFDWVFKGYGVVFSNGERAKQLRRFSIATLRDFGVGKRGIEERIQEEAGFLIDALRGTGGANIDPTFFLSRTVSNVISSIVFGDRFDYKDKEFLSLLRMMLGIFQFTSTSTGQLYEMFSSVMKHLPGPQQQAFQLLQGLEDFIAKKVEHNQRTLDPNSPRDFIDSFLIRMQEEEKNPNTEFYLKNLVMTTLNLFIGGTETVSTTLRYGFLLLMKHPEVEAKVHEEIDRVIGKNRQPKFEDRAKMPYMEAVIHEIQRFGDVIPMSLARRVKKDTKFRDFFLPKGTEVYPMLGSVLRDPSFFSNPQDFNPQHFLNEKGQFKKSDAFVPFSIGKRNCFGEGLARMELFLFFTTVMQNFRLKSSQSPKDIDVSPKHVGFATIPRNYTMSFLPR
human CYP1A2, CYP1A2 (gene 1544), sequence (P05177 whole entry, looked up): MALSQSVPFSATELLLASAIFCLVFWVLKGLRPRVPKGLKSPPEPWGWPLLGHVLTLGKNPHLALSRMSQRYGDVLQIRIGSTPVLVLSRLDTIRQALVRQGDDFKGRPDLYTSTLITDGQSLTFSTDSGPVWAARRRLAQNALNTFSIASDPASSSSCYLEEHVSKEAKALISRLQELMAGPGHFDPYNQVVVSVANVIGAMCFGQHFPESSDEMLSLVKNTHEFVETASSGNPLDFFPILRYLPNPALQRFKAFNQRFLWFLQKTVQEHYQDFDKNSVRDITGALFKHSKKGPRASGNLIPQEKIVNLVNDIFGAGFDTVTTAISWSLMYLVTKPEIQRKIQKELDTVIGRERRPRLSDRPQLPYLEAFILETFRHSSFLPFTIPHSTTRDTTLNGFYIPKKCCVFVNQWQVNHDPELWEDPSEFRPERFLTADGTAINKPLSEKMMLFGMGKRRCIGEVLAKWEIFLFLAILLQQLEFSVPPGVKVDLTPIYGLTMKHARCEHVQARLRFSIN
human CYP2B6, CYP2B6 (gene 1555), sequence (P20813 whole entry, looked up): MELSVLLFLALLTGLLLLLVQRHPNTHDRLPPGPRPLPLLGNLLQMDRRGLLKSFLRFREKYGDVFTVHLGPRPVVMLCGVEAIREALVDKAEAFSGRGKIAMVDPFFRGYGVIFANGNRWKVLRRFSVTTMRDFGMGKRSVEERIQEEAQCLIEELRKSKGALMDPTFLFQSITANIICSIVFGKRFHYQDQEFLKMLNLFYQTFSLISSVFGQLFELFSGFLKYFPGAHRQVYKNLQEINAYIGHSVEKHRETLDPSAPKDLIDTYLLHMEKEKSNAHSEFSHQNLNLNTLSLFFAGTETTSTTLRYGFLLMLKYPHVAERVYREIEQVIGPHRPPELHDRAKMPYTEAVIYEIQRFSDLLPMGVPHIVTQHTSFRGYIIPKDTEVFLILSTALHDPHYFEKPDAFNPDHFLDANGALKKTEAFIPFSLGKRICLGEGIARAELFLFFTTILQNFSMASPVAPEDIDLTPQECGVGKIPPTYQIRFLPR

CC1(C)CC(N=C=O)CC(C)(CN=C=O)C1 (stereo unspecified)
inactive: [1] | [2] | [3] | [4] | [5] | [6] | [7] | [8] | [9] | [10] | [11] | [12] | [13] | [14] | [15]

Nc1ccc2c(c1)C(=O)c1ccccc1C2=O
inactive: [2] | [3] | [5] | [6] | [7] | [8] | [9] | [11] | [12] | [13] | [14] | [16] | [17]
active: [1] 3.36 µM | [4] 5.74 µM | [15] 4.65 µM

CCCCCCCCCCO
active: [3] 0.152 µM
inactive: [1] | [2] | [4] | [5] | [6] | [7] | [8] | [9] | [11] | [12] | [13] | [14]

CNCc1cc(F)ccc1Oc1ccc(Cl)c(Cl)c1
inactive: [1] | [2] | [3] | [5] | [14]
active: [4] 0.461 µM | [6] 36.5 µM | [7] 26.3 µM | [8] 26.4 µM | [9] 20 µM | [11] 25.7 µM | [12] 20 µM | [13] 26.1 µM

CCCCOC(=O)CCCCCCCCC(=O)OCCCC
inactive: [1] | [2] | [3] | [4] | [5] | [6] | [7] | [8] | [9] | [11] | [12] | [13] | [14]

C=CCc1ccc(O)c(OC)c1
active: [1] 0.542 µM | [9] 4.26 µM
inactive: [2] | [3] | [4] | [5] | [6] | [7] | [8] | [11] | [12] | [13] | [14]

CCCCN(CCCC)CCCC
inactive: [1] | [2] | [3] | [4] | [5] | [6] | [7] | [8] | [9] | [11] | [12] | [13] | [14]

CCCCCCCCCCCC(=O)OC
active: [11] 20 µM
inactive: [1] | [2] | [3] | [4] | [5] | [6] | [7] | [8] | [9] | [12] | [13] | [14]

Cc1ccc(C(C)C)c(O)c1
active: [1] 8.88 µM
inactive: [2] | [3] | [4] | [5] | [6] | [7] | [8] | [9] | [10] | [11] | [12] | [13] | [14]

Cc1oc(-c2ccccc2)nc1CCOc1cccc2c1ccn2CCC(=O)O
active: [1] 5.34 µM | [4] 0.655 µM
inactive: [2] | [3] | [5] | [6] | [7] | [8] | [9] | [10] | [11] | [12] | [13] | [14]

CCCCC(CC)COC(=O)CC(C(=O)OCC(CC)CCCC)S(=O)(=O)O (stereo unspecified)
inactive: [1] | [4]
active: [2] 31.4 µM | [3] 32 µM | [5] 36.5 µM | [6] 35.5 µM | [7] 32.1 µM | [8] 33 µM | [9] 34.1 µM | [10] 38 µM | [11] 34.8 µM | [12] 33.6 µM | [13] 32.5 µM | [14] 36.2 µM

O=c1[nH]cc(F)c(=O)[nH]1
inactive: [1] | [2] | [3] | [4] | [6] | [7] | [8] | [9] | [11] | [12] | [14]
active: [5] 20.4 µM | [13] 2.48 µM

Cc1ccc(C)c(O)c1C
inactive: [2] | [3] | [4] | [5] | [6] | [7] | [8] | [9] | [11] | [12] | [13] | [14] | [16]
active: [1] 0.795 µM

CCCCCCCCCCCCCCCC
inactive: [1] | [2] | [3] | [4] | [5] | [6] | [7] | [8] | [9] | [11] | [12] | [13] | [14]
